PubChem BioAssay AID977630 (Broad Institute, 2014)
Screen size: about 1,600 compounds; fewer than 10 were called active. Another 48% or so got no clear call; they are omitted.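 Rule for the calls: active = Normal-ribosome green reporter loss at least double humanized-ribosome red reporter loss, with overall culture growth inhibition under a set limit; inconclusive = no clear call, values can overlap the other calls; inactive = the rest.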 These entries were drawn from the full list. Potency and affinity values are given separately.

Assay: E. coli growth inhibition, wild-type GFP versus H38 humanized RFP strain – H38 mutant RFP vs wild-type GFP, cherry-pick, dose response (AID 977630)
Details: mixed culture, 24 h; series mostly up to 50 µM; activity change, negative = inhibition: at the top concentration

Activity change, negative = inhibition, inactive:
COc1ccccc1-c1noc2ncnc(Nc3cccc(C)c3C)c12 -12.6
Cc1ccc([N+](=O)[O-])c(OCCn2cnc3ccccc32)c1 -3.1
Cc1cc2nc(SCC(=O)O)nc(C)c2cc1C -1.89
COc1ccc(CN2C(=O)CC(Cc3cc(C)cc(C)c3)C2=O)cc1OC (centres undefined) -9.75
O=C(CN(c1ccc(F)cc1)S(=O)(=O)c1ccccc1)Nc1ccccc1C(=O)O -16.1
COc1ccc(OC)c(-c2nn(-c3ccccc3)cc2C(=O)N2CCc3ccccc3C2)c1 -1.81
CN(C)c1ccc(-c2nnn(CC(=O)Nc3ccccc3N3CCOCC3)n2)cc1 -7.73
CC(CCc1ccccc1)NC(=O)CCC1CCCC1 (centres undefined) -14.9
COc1ccc(-c2nc(C3CCCCC3)no2)cc1OC -8.9
CCC1(C(=O)OC)CCc2c(cc(OC)c3ccccc23)C1=O (centres undefined) -1.7
CN(Cc1c(F)cccc1Cl)C(=O)c1ccc(NS(=O)(=O)c2ccc3[nH]c(=O)[nH]c3c2)cc1 1.93
Nc1ccc(C(=O)Nc2ccc3nc(-c4ccncc4)[nH]c3c2)cc1 -4.86
Cc1ccccc1Nc1c(-c2cccnc2)nc2ccc(Br)cn12 3.56
CN(C)S(=O)(=O)c1cccc(C(=O)Nc2ccc(C(=O)Nc3cccc(S(N)(=O)=O)c3)cc2)c1 -13.6
CCN(CC)c1nc(Oc2ccc(C(=O)OC)cc2)nc(N2CCOCC2)n1 -10.1
Cc1nc2ncnn2c(N2CCC(C(=O)NC3CCCC3)CC2)c1Cc1ccccc1 -8.17
CCN(CC(=O)Nc1cccc(S(=O)(=O)N2CCCC2)c1)CC(=O)Nc1ccccc1OC -16.9
COCc1nnc(NC(=O)c2ccc(S(=O)(=O)N3CCCC3)cc2)o1 -9.48
Cc1cccc(N2Cc3ccc(Br)cc3C2)c1 0.636
CCN(CC)S(=O)(=O)c1ccc(N2CCCC2)c(NC(=O)c2ccccc2OC)c1 -11
O=C(Nc1ccc(Nc2ccccc2)cc1)c1ccc(F)cc1 -19.7
Fc1ccc(Br)cc1SCCc1ccncc1 -5.72
CCOC(=O)c1ccc(NC(=O)c2ccc(OC(C)C)c(OC)c2)cc1 -13.1
COc1cccc(NC2=Nc3cccc4cccc2c34)c1 0.034
CS(=O)(=O)N(CC(=O)N1CCc2ccccc2C1)c1cccc(Br)c1 -7.69
CC1Cc2cc(S(=O)(=O)N3CCN(c4cccc(Cl)c4)CC3)ccc2N1C(=O)C1CC1 (centres undefined) -7.78
Cn1c(=O)c2c(ncn2CC(O)CNc2ccc(F)cc2)n(C)c1=O (centres undefined) -2.9
O=C(NCCCN1CCOCC1)c1sc2cc([N+](=O)[O-])ccc2c1Cl -0.6
CN1OC[C@@H]2CN(C(=O)c3ccco3)[C@H](c3ccc(-c4ccc(C#N)cc4)cc3)C[C@@H]21 -0.137
